Compound activity as filed in PubChem.
Cav32 inh: human Cav3.2 channel inhibition, primary screen; Cav3.2-expressing cells, Fluo-4 calcium fluorescence FDSS; active compounds read low; B-score at 10 µM; AID 449739; 100,000 tested, 4% active; O95180;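 active = single-dose well whose peak fluorescence ratio is a statistical outlier from its plate by either plate-standardised score or position-corrected B-score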
PTK2B oligo ant: Pyk2 (human) oligomerization antagonism. Q14289. Q293 cells, Pyk2 FERM NanoBiT luminescence; active compounds read low. 99,000 tested, 0.83% active. z-score (the deposit names both 25 µM and 10 µM);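 active = Z-score of -3 or lower, scaled per plate to the spread of control and sample wells; inactive = z-score above -3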;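 note: negative z-score means lost luminescence so less FERM oligomerization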
CYP2C19 act: increases human CYP2C19 enzyme activity. P33261. recombinant CYP2C19, luciferin-H EGE luminescence; active compounds read high; 0 = fully inhibited enzyme, 1 = untreated enzyme. activation factor at 5 µM. 96,000 tested, under 10 active;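 active = activation factor of at least 2 at 5 µM in the primary screen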;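 note: 0 = wells with 2.5 mM tranylcypromine and 1 = vehicle-only wells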
CYP2C9 activ: CYP2C9 (human) activation; recombinant CYP2C9, luciferin-H conversion, luminescence; active compounds read high; factor 1 = untreated enzyme, 0 = blocked; P11712; 96,000 tested, 1.4% active; activation factor at 5 µM; AID 1024;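 active = activation factor of 2 or more for CYP2C9 at a 5 µM dose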;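 note: 0 = sulfaphenazole-blocked wells and 1 = vehicle-only wells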
Target sequence (P11712 whole entry, looked up): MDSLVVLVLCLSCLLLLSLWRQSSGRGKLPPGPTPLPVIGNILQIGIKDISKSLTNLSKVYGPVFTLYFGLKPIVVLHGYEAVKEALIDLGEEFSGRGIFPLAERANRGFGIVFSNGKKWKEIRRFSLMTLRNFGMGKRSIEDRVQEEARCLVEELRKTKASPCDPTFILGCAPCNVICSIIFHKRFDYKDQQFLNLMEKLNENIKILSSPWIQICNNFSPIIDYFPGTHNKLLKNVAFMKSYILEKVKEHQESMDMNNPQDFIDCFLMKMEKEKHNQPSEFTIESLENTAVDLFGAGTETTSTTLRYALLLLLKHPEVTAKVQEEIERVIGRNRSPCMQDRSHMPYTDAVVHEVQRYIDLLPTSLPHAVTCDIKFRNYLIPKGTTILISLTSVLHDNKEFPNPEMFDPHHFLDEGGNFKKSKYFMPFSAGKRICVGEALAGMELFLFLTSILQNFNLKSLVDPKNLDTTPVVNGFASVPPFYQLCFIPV
CYP2C9 inh: inhibitors of human CYP2C9; inhibition, % at 5 µM; CYP2C9 Supersomes, luciferin-H conversion, luminescence; AID 777; 96,000 tested, 20% active;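 active = blocking of liver enzyme CYP2C9 beyond about 50% at 5 µM, limit read from the data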
CYP2C19 inhib: inhibitors of human CYP2C19; P33261; CYP2C19 Supersomes, luciferin-H EGE luminescence, 30 min; inhibition, % at 5 µM; 96,000 tested, 21% active;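 active = CYP2C19 inhibition above a set limit at 5 µM in the primary screen, cut at about 50% in these data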;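 note: plate controls were negative control wells for no effect and 2.5 mM tranylcypromine positive control for full effect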
An asterisk follows results filed as active. In the library only some 27% were active in any assay of this set; here they are far more common.

Screening CN=C(Nc1ccccc1)SC1CC(=O)N(c2ccc(C(=O)OC)cc2)C1=O (stereo unspecified) returned Cav32 inh -1.3, PTK2B oligo ant -1.7, CYP2C19 act 0.6, CYP2C9 activ 0.3, CYP2C9 inh 68* and CYP2C19 inhib 38.
For CCC(C(=O)NC1CCCC1)N(C(=O)Cn1nnc(-c2cccs2)n1)c1cnc2ccccc2c1 (stereo unspecified) the results were Cav32 inh -0.99, PTK2B oligo ant -0.43, CYP2C19 act 1, CYP2C9 activ 1, CYP2C9 inh -3 and CYP2C19 inhib 0.
`CC(C)c1ccccc1NC(=S)NN(Cc1ccccc1)c1ccccc1` gave Cav32 inh -6.9*, PTK2B oligo ant -0.38, CYP2C19 act 0.4, CYP2C9 activ 0.5, CYP2C9 inh 46 and CYP2C19 inhib 62*.
For CN(CC(=O)Nc1c(Cl)cccc1Cl)C(=O)CCCN1C(=O)c2ccccc2C1=O the results were Cav32 inh 0.2, PTK2B oligo ant 0.08, CYP2C19 act 0.7, CYP2C9 activ 0.1, CYP2C9 inh 86* and CYP2C19 inhib 30.
For O=C(O)c1ccc(Br)c(S(=O)(=O)N2CCCC2)c1 the results were Cav32 inh -0.19, PTK2B oligo ant -0.18, CYP2C19 act 0.9, CYP2C9 activ 1, CYP2C9 inh 3 and CYP2C19 inhib 8.
For COc1cccc(-c2cc(C(=O)Nc3cccc(O)c3)no2)c1 the results were Cav32 inh 0.52, PTK2B oligo ant -0.73, CYP2C19 act 1.1, CYP2C9 activ 2.3*, CYP2C9 inh -130 and CYP2C19 inhib -7.
O=C(NCc1ccco1)c1cc2c(s1)CCCCC2 was read as Cav32 inh -1.7, PTK2B oligo ant 2.6, CYP2C19 act 0.9, CYP2C9 activ 1, CYP2C9 inh -2 and CYP2C19 inhib 9.
`COc1ccc2cc(-c3nc4ccccc4n3C)c(=O)oc2c1` gave Cav32 inh 0.38 and PTK2B oligo ant 0.95.
`CCSc1nnc(-c2ccncc2)n1Cc1ccccc1` gave Cav32 inh 1.7, PTK2B oligo ant 0.52, CYP2C19 act 0.9, CYP2C9 activ 1.2, CYP2C9 inh -21 and CYP2C19 inhib 14.
Screening CC(C)C(OC(=O)c1cc2sccc2n1C)C(=O)NCC1CCCO1 (stereo unspecified) returned Cav32 inh 0.76, PTK2B oligo ant 1.3, CYP2C19 act 0.4, CYP2C9 activ 0.6, CYP2C9 inh 43 and CYP2C19 inhib 56*.
Screening Cc1nc2ccccc2c(=O)n1/N=C/c1c(O)ccc2oc3c(c12)CCCC3 returned PTK2B oligo ant 0.76, CYP2C19 act 0.9, CYP2C9 activ 0.2, CYP2C9 inh 77* and CYP2C19 inhib 13.
For CCOC(=O)c1cn[nH]c1N the results were Cav32 inh 0.36, PTK2B oligo ant -0.3, CYP2C19 act 0.9, CYP2C9 activ 1, CYP2C9 inh 3 and CYP2C19 inhib 10.
For CCOC(=O)N1CCN(C(=O)CN(C2CCCCC2)S(=O)(=O)c2ccc(F)cc2)CC1 the results were Cav32 inh 0.17, PTK2B oligo ant 0.82, CYP2C19 act 1.1, CYP2C9 activ 1.1, CYP2C9 inh -9 and CYP2C19 inhib -5.
`COc1cc(C(=O)Nc2cccc(-c3nncn3C)c2)cc(OC)c1OC` gave Cav32 inh -0.19, PTK2B oligo ant -0.34, CYP2C19 act 1.1, CYP2C9 activ 1.1, CYP2C9 inh -8 and CYP2C19 inhib -13.
Screening Clc1ccc(CSc2nnc(CNc3cccc(Cl)c3)o2)cc1 returned PTK2B oligo ant 0.38, CYP2C19 act 0.5, CYP2C9 activ 0.7, CYP2C9 inh 25 and CYP2C19 inhib 53*.
c1ccc(C2=Nc3ccccc3SC2c2nc3ccccc3[nH]2)cc1 (stereo unspecified) was read as Cav32 inh -0.02, CYP2C19 act 0.6, CYP2C9 activ 0.7, CYP2C9 inh 34 and CYP2C19 inhib 45.
COc1ccc2[nH]c(=O)c(CN(Cc3ccco3)Cc3nnnn3Cc3ccccc3)cc2c1 was read as Cav32 inh -0.88, PTK2B oligo ant 1.9, CYP2C19 act 0.9, CYP2C9 activ 1, CYP2C9 inh -4 and CYP2C19 inhib 12.
O=C(Nc1ccc2c(c1)OCCO2)c1ccc(Br)c(S(=O)(=O)N2CCOCC2)c1 was read as Cav32 inh -0.13, PTK2B oligo ant -1.8, CYP2C19 act 0.2, CYP2C9 activ 0.5, CYP2C9 inh 53* and CYP2C19 inhib 82*.
Cc1ccc(S(=O)(=O)NNC(=S)Nc2ccccc2)cc1 was read as Cav32 inh 0.77, PTK2B oligo ant -0.41, CYP2C19 act 0.7, CYP2C9 activ 0.6, CYP2C9 inh 35 and CYP2C19 inhib 28.
Screening CCOC(=O)c1sc(NS(=O)(=O)c2ccccc2)nc1C returned Cav32 inh -0.5, PTK2B oligo ant -0.07, CYP2C19 act 0.7, CYP2C9 activ 0.2, CYP2C9 inh 81* and CYP2C19 inhib 28.
O=C1NC(c2ccc3c(c2)OCO3)Nc2ccccc21 (stereo unspecified) was read as PTK2B oligo ant -0.22, CYP2C19 act 0.4, CYP2C9 activ 0.8, CYP2C9 inh 17 and CYP2C19 inhib 62*.
`O=S(=O)(c1ccccc1F)N(Cc1ccco1)Cc1nnc(-c2ccccc2Br)o1` gave Cav32 inh -1.7, PTK2B oligo ant 0.89, CYP2C19 act 0.5, CYP2C9 activ 0.3, CYP2C9 inh 68* and CYP2C19 inhib 50*.
Screening CC(C)n1nc(C(=O)NCCc2ccc(S(N)(=O)=O)cc2)c2ccccc2c1=O returned Cav32 inh 0.55, PTK2B oligo ant -0.25, CYP2C19 act 0.9, CYP2C9 activ 0.4, CYP2C9 inh 63* and CYP2C19 inhib 9.
CCn1cc(C2=NOC(C(=O)Nc3ccccc3C(=O)OC)C2)c(C)n1 (stereo unspecified) was read as Cav32 inh 0.26, PTK2B oligo ant -0.59, CYP2C19 act 0.8, CYP2C9 activ 2.5*, CYP2C9 inh -148 and CYP2C19 inhib 24.
CCCCOc1ccc(C(=O)N2CCCCCC2)cc1 was read as Cav32 inh -0.16, PTK2B oligo ant 0.49, CYP2C19 act 1, CYP2C9 activ 1.1, CYP2C9 inh -7 and CYP2C19 inhib 4.
Clc1ccc(OCc2nnc(-c3ccccc3Br)o2)c(Cl)c1 was read as Cav32 inh 0.45, PTK2B oligo ant -1.1, CYP2C19 act 1.1, CYP2C9 activ 1.3, CYP2C9 inh -28 and CYP2C19 inhib -7.
